# Measurements from PubChem BioAssay.
# Calls of active or inactive are those of the source.
# Key:
# [1] = tested on: PRMT1 (protein arginine N-methyltransferase 1); test: small molecules binding arginine methyltransferase PRMT1 – biochemical, small-molecule microarray, 635 nm fluorescence, primary screen (AID 1088); settings: higher = more signal;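 note: binding of Prmt1 protein to compounds spotted on small-molecule microarray slides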
# [2] = growth effects on S. cerevisiae YJM789 – YJM789 clinical isolate, OD600, 24 h, basal, primary screen (AID 1089); settings: higher = more signal, called active from +8 up or from −8 down;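 note: growth of clinical yeast isolate S. cerevisiae YJM 789 seeded 1000 cells per well; test concentration not given here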
# [3] = S. pombe growth modifiers, basal conditions – strain 972, OD600, 24 h, no modulator, primary screen (AID 1090);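 note: basal condition with compound alone and no growth modifier present; test concentration not given here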; settings: S. pombe 972 growth, higher = more signal, called active from +8 up or from −8 down
# [4] = budding yeast growth modifiers under rapamycin – strain BY4716, OD600, 96 h, primary screen (AID 1091); note: test concentration not given here; settings: S. cerevisiae BY4716 + rapamycin, higher = more signal, called active from +8 up or from −8 down
# [5] = target: Torsin-1A-interacting protein 2 (Homo sapiens) (UniProt Q8NFQ8); test: small molecules binding lysate-expressed LULL1 – cell lysate, human LULL1 lysate, 635/667 nm fluorescence, primary screen (AID 1092); settings: small-molecule microarray, hLULL1 lysate binding, 635 nm fluorescence; higher = more signal;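 note: probe is lysate of COS7 cells overexpressing human LULL1; score merges per-feature 667 nm fluorescence with signal-to-noise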
# Chain of Torsin-1A-interacting protein 2 (Homo sapiens) (Q8NFQ8 whole entry, looked up): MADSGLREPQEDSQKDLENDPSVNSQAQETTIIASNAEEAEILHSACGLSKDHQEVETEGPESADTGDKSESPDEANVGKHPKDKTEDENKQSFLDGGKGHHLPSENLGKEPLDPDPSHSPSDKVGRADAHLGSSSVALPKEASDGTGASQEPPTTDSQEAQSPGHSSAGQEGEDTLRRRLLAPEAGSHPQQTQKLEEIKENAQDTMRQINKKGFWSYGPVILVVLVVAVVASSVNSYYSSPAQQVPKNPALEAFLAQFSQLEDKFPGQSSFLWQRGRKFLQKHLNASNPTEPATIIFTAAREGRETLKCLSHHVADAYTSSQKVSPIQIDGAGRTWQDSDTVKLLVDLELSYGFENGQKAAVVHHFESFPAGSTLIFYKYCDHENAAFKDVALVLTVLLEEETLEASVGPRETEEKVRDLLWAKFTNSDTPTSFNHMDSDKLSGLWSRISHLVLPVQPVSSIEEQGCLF
# [6] = optical density change of DRC41 E. coli – strain DRC41, OD650, 24 h, E. coli filamentation project, primary screen (AID 1093);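 note: MC1000 strain lacking acrAB efflux and sulA so SOS filamentation is blocked; test concentration not given here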; settings: E. coli DRC41 growth, higher = more signal, called active from +8 up or from −8 down
# [7] = probe aLefty2 binding to arrayed compounds – biochemical, biotinylated probe, 635/667 nm fluorescence, primary screen (AID 1094); settings: small-molecule microarray, higher = more signal;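 note: score merges spot fluorescence near 667 nm with spot signal-to-noise ratio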
# [8] = tested on: Noggin (protein binding on small-molecule microarray); test: small molecules binding Noggin protein – biochemical, 635/667 nm fluorescence, primary screen (AID 1095); settings: 635 nm fluorescence, higher = more signal;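 note: score merges 667 nm feature fluorescence with signal to noise over triplicate slides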
# [9] = target: Neurogenic locus notch homolog protein 3 (Homo sapiens) (UniProt Q9UM47); test: small molecules binding NOTCH3 protein – biochemical, 635/667 nm fluorescence, primary screen (AID 1096); settings: small-molecule microarray, 635 nm fluorescence, higher = more signal
# Chain of Neurogenic locus notch homolog protein 3 (Homo sapiens) (Q9UM47 whole entry, looked up): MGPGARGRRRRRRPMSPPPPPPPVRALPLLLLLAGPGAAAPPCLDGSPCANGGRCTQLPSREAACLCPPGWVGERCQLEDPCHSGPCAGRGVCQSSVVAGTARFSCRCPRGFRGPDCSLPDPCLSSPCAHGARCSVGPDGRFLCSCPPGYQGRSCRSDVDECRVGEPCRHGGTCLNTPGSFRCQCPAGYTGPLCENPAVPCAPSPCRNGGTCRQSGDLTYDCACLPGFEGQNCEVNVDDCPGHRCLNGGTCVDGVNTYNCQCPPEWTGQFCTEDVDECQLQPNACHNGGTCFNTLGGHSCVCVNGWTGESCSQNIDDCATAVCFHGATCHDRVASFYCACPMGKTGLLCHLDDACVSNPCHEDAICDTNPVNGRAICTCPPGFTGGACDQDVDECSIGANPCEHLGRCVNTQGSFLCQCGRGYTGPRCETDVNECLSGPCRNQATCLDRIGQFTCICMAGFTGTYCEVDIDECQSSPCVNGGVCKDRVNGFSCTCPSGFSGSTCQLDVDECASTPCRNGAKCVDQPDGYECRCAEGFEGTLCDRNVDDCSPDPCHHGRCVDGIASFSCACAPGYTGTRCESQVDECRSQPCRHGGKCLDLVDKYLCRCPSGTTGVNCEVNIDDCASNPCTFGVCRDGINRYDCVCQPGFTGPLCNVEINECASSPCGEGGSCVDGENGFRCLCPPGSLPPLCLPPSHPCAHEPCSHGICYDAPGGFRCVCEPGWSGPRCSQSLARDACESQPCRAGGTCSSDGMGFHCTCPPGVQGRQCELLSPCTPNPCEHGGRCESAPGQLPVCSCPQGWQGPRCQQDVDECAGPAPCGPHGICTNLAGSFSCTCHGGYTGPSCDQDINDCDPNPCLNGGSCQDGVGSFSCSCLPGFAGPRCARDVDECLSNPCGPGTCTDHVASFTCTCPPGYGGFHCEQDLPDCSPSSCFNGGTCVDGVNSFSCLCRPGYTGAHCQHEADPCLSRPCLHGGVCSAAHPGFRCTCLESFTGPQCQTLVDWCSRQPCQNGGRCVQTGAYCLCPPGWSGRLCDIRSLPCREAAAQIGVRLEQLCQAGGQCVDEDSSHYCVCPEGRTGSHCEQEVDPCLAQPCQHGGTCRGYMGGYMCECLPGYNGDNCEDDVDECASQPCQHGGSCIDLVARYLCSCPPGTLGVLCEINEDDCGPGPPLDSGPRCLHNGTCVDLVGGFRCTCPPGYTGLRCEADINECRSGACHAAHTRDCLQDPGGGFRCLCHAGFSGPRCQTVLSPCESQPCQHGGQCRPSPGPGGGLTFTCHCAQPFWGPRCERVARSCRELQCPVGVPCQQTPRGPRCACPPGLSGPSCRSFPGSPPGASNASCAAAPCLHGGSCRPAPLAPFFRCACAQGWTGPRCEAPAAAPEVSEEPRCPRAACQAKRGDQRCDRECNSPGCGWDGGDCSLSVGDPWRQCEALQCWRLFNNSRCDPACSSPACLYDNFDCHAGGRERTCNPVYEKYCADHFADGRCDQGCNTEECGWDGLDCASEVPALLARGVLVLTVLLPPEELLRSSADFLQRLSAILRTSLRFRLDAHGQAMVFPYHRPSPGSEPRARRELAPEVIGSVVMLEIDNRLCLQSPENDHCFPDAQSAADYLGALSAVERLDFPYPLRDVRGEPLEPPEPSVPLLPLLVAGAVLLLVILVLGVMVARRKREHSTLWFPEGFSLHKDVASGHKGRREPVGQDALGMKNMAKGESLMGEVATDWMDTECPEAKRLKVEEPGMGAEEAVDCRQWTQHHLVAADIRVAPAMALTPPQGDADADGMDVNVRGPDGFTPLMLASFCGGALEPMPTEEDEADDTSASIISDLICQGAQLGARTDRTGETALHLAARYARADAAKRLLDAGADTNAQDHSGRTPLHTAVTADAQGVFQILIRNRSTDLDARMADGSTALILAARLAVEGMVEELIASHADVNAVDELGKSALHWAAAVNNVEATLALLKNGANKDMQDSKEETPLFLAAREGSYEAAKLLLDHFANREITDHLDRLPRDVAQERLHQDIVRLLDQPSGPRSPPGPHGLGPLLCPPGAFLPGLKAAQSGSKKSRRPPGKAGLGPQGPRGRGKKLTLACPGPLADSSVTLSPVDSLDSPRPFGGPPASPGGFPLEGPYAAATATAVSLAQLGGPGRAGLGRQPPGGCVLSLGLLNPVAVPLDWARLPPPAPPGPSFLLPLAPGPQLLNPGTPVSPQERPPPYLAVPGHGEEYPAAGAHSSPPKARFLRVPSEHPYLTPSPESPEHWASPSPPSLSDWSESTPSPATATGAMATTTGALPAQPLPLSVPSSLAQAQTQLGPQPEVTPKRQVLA
# [10] = probe aEGFR binding to arrayed compounds – biochemical, biotinylated probe, 635/667 nm fluorescence, primary screen (AID 1097); settings: small-molecule microarray, higher = more signal;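 note: probe is a biotinylated anti-EGFR antibody binding compounds printed on slides; score combines fluorescence near 667 nm and signal to noise of each spot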
# [11] = tested on: Plasmodium falciparum Sir2 (PF13_0152, Sir2A); test: Plasmodium falciparum Sir2A binding compounds – biochemical, small-molecule microarray, 635 nm fluorescence, primary screen (AID 1098); settings: fluorescence 635 nm, higher = more signal;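 note: score merges spot fluorescence intensity with its signal-to-noise ratio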
# [12] = probe aDKK1 binding to arrayed compounds – biochemical, biotinylated probe, 635/667 nm fluorescence, primary screen (AID 1099); settings: small-molecule microarray, higher = more signal;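 note: score merges 667nm spot fluorescence with signal to noise across triplicate slides; reference of the scale not given here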
# [13] = probe aCHRDL2 binding to arrayed compounds – biochemical, biotinylated probe, 635/667 nm fluorescence, primary screen (AID 1100); settings: small-molecule microarray, higher = more signal
# [14] = change in splice reporter luminescence, either direction, cell-based, HEK293, spliceosome inhibition project, primary screen (AID 1101); settings: HEK293 splicing luciferase reporter, 24 h, higher = more signal, called active from +8 up or from −8 down;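 note: HEK293 cells carrying a splicing-competent luciferase reporter gene; test concentration not given here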
# [15] = target: Fibroblast growth factor 10 (Homo sapiens) (UniProt O15520); test: compounds binding fibroblast growth factor 10 – biochemical, small-molecule microarray, 635 nm fluorescence, primary screen (AID 1102); settings: FGF10 binding, fluorescence 635 nm, higher = more signal
# Chain of Fibroblast growth factor 10 (Homo sapiens) (O15520 whole entry, looked up): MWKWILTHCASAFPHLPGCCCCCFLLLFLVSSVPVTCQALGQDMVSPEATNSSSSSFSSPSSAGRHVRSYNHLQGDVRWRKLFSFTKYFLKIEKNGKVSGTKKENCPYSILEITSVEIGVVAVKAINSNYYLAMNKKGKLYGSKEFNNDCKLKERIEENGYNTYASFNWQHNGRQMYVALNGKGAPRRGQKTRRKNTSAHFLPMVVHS
# [16] = tested on: glycogen synthase kinase-3 (GSK3A per assay name; protocol says GSK3B); test: compounds binding glycogen synthase kinase-3 – biochemical, small-molecule microarray, 635 nm fluorescence, GSK3A, primary screen (AID 1103); settings: fluorescence 635 nm, higher = more signal; note: the record names both GSK3A and GSK3B
# [17] = target: Epidermal growth factor receptor (Homo sapiens) (UniProt P00533); test: compounds binding epidermal growth factor receptor – biochemical, small-molecule microarray, 635 nm fluorescence, primary screen (AID 1104); settings: EGFR binding, higher = more signal;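 note: score merges 667 nm emission intensity with spot signal to noise over triplicate slides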
# Chain of Epidermal growth factor receptor (Homo sapiens) (P00533 whole entry, looked up): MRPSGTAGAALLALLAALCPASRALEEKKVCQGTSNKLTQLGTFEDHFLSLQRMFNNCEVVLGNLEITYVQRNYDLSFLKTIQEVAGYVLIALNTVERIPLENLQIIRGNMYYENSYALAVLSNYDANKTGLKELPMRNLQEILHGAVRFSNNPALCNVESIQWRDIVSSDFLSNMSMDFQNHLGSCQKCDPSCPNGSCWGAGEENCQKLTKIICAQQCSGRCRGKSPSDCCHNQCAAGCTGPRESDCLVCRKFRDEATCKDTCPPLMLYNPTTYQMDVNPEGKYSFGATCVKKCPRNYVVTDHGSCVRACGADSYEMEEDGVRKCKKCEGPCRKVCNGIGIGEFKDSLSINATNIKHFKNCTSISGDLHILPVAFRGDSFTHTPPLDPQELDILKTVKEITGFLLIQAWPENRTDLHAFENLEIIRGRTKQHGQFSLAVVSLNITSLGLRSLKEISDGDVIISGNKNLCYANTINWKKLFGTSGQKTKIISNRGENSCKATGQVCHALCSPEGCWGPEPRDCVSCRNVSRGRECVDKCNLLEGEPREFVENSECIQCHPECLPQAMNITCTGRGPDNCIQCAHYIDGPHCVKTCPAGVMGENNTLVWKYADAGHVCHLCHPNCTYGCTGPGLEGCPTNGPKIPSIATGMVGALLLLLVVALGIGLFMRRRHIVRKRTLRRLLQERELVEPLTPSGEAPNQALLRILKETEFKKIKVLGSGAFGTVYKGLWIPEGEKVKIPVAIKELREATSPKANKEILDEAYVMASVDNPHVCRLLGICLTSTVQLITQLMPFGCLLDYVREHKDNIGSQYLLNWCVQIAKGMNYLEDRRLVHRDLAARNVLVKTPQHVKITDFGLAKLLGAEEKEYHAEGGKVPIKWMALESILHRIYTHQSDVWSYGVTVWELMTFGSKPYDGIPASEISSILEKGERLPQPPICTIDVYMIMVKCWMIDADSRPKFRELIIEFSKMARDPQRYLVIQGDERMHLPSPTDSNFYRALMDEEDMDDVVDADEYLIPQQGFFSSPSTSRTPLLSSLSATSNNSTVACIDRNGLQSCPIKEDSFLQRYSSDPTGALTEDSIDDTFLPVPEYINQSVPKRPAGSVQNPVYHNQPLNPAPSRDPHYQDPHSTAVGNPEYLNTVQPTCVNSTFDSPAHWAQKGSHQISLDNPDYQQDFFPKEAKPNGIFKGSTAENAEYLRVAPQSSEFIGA
# [18] = target: Follistatin-related protein 3 (Homo sapiens) (UniProt O95633); test: compounds binding follistatin-related protein 3 – biochemical, small-molecule microarray, 635 nm fluorescence, primary screen (AID 1105); settings: FSTL3 binding, higher = more signal;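 note: score merges emission near 667 nm and signal to noise per printed spot across three slides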
# Chain of Follistatin-related protein 3 (Homo sapiens) (O95633 whole entry, looked up): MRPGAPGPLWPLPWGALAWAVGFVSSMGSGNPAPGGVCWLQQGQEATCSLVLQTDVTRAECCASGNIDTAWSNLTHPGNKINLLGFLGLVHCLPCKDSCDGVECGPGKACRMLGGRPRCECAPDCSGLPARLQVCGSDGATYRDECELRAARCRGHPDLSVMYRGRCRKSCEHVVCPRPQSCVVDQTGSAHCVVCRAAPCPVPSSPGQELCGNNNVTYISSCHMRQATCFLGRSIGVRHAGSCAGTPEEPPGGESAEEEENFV
# [19] = target: Dickkopf-related protein 1 (Homo sapiens) (UniProt O94907); test: small molecules binding DKK1 protein – biochemical, small-molecule microarray, 635 nm fluorescence scan, primary screen (AID 1106); settings: higher = more signal;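 note: score merges emission near 667 nm with signal to noise over three replicate slides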
# Chain of Dickkopf-related protein 1 (Homo sapiens) (O94907 whole entry, looked up): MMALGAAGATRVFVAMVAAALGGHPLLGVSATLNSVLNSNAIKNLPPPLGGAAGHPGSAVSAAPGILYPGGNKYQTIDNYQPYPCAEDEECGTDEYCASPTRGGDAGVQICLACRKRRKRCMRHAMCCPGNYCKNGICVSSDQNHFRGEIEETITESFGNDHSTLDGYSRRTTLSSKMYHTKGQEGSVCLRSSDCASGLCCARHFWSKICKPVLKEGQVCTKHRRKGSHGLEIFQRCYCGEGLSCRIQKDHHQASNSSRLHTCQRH
# [20] = tested on: Inhibin beta A chain (activin A); test: small molecules binding activin A – biochemical, small-molecule microarray, 635 nm fluorescence scan, primary screen (AID 1107); settings: INHBA, higher = more signal;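 note: mouse activin A protein probed at 4.33 µg/mL on printed slides; score merges bound-protein fluorescence near 667 nm with spot signal-to-noise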
Compound,composite z-score [1],z-score [2],z-score [3],z-score [4],composite z-score [5],z-score [6],composite z-score [7],composite z-score [8],composite z-score [9],composite z-score [10],composite z-score [11],composite z-score [12],composite z-score [13],z-score [14],composite z-score [15],composite z-score [16],composite z-score [17],composite z-score [18],composite z-score [19],composite z-score [20]
O=C1[C@H]2[C@H]3[C@H](O)[C@H](O)CC(=NO[C@@H]4O[C@H](CO)[C@@H](O)[C@H](O)[C@H]4O)[C@H]3CC[C@H]2C(=O)N1c1ccc(F)cc1F,1.08,-0.484 (inactive),-0.352 (inactive),-1.99 (inactive),0.0348,0.356 (inactive),-0.128,0.161,0.365,-0.0084,-0.134,0.0579,0.129,0.324 (inactive),-0.0077,-0.444,0.172,0.0345,-0.494,-1.81
Cc1ccc(S(=O)(=O)N[C@@H]2COC(=O)CC=C[C@@H](C)[C@H](NS(=O)(=O)c3ccc(C)cc3)COC(=O)[C@H](C)NC(=O)CC=C[C@H]2C)cc1,-0.287,-0.0073 (inactive),0.13 (inactive),0.147 (inactive),-0.865,0.715 (inactive),-0.291,0.354,-0.632,-0.16,-0.267,-0.472,-0.684,-0.294 (inactive),-0.0861,-0.0951,0.0994,0.129,0.123,1.27
O=C1CCCC=C1C(O)COCc1ccccc1 (stereo not given),-0.544,0.249 (inactive),-0.233 (inactive),0.456 (inactive),-0.395,0.202 (inactive),-0.212,0.022,-0.256,-0.142,0.179,-0.32,-0.344,-0.0937 (inactive),-0.146,-1.62,-0.137,-0.171,-0.126,0.53
CO[C@H]1COC(=O)CCC[C@H](C)[C@H](OC)COC(=O)CC=C[C@@H]1C,1.12,-1.3 (inactive),-0.654 (inactive),-1.59 (inactive),-1.88,-0.0243 (inactive),-0.0113,1.13,-0.398,0.0278,1.49,-0.427,-0.931,-1.39 (inactive),-0.0317,0.0951,0.822,1.04,0.872,1.43
CO[C@H]1COC(=O)CC=C[C@H](C)[C@H](OC)COC(=O)[C@@H](C)NC(=O)CC=C[C@@H]1C,1.56,-1.77 (inactive),-0.391 (inactive),-0.735 (inactive),0.525,-0.159 (inactive),-0.0122,1.61,0.346,-0.0313,1.65,-0.407,-1.19,-0.59 (inactive),0.777,0.507,0.383,1.36,1.56,1.64
C#CCCCON=C1C[C@@H](O)[C@@H](O)[C@@H]2[C@@H]3C(=O)N(C[C@@H]4CCCO4)C(=O)[C@@H]3CC[C@@H]12,0.345,-0.281 (inactive),0.504 (inactive),-0.747 (inactive),0.379,0.133 (inactive),-0.119,0.595,0.752,-0.0436,0.44,-0.244,-0.362,-0.28 (inactive),0.732,0.223,0.469,0.67,0.449,0.397
CC1(C)O[C@H]2OC([C@H](O)CON3C(=O)c4ccccc4C3=O)[C@H](O)[C@H]2O1 (stereo not given in full),0.318,-0.702 (inactive),-0.344 (inactive),-0.425 (inactive),-0.061,0.742 (inactive),-0.0561,0.441,0.419,0.0434,-0.0933,-0.467,-0.562,0.105 (inactive),0.0612,0.0618,0.237,0.205,0.46,-0.582
CC=CC1=C(CO)[C@H](O)[C@H]2O[C@H]2[C@@H]1O,0.028,0.285 (inactive),1.03 (inactive),-0.258 (inactive),0.0048,0.712 (inactive),-0.221,0.59,0.429,-0.128,0.134,-0.416,-1.13,0.666 (inactive),0.733,0.403,0.148,0.608,0.943,0.161
CC(C)[C@H](NC(=O)OC(C)(C)C)[C@@H](O)CC(=O)C(C)(C)C,-0.377,0.24 (inactive),0.0646 (inactive),0.552 (inactive),0.0487,0.782 (inactive),-0.215,0.838,-0.0208,0.0514,0.447,-0.268,-0.428,-0.275 (inactive),0.159,-0.191,0.327,0.29,0.513,-0.0828
COC(=O)[C@@H]1CC[C@H](C)[C@@H](c2ccc(Br)cc2)N1C(=O)C(F)(F)F,-1.18,0.61 (inactive),0.186 (inactive),2.16 (inactive),1.25,0.11 (inactive),-0.22,-0.281,-0.446,-0.226,-0.324,-0.215,-0.174,-0.0429 (inactive),-0.329,-0.657,0.0496,-0.324,-0.144,0.237
